# Data: publication PMC5540273 (PLoS ONE, 2017)
# Tests used:
# Conditions in all cases: concentration: 1 μM, replicates: in singlicate; n = 1
# MERTK = test system: MERTK
# MET = test system: MET
# MINK = test system: T1, MINK
# T1 construct: gene MINK1
# MKK7 = test system: MKK7
# MKNK1 = test system: MKNK1
# MKNK2 = test system: MKNK2
# MLCK = test system: T2, MLCK
# T2 construct: gene MYLK3
# MLK1 = test system: T3, MLK1
# T3 construct: gene MAP3K9
# MLK2 = test system: MLK2
# MLK3 = test system: MLK3
# 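Also: KINOMEscan kinase panel screen.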
Structure (SMILES),%Inh (MERTK),%Inh (MET),%Inh (MINK),%Inh (MKK7),%Inh (MKNK1),%Inh (MKNK2),%Inh (MLCK),%Inh (MLK1),%Inh (MLK2),%Inh (MLK3)
COC(=O)c1cccc(NC(=O)NCCNc2ccnc(Nc3ccc(F)cc3)n2)c1 [GSK1379883],18%,0%,0%,0%,7%,5%,0%,0%,8%,6%
Fc1cccc(COc2ccc(Nc3ncnc4cc[nH]c34)cc2Cl)c1,0%,8%,34%,0%,19%,10%,0%,9%,0%,32%
COc1ccc(NC(=O)Nc2ccc(C)c(-c3ccc(C(=O)Nc4ccncc4)cc3)c2)cc1 [GSK1398475],31%,0%,5%,0%,6%,0%,0%,0%,0%,0%
CNc1nccc(-c2c(-c3ccc(F)cc3)ncn2C2CCN(C)CC2)n1 [SB-222903],0%,6%,43%,0%,0%,0%,0%,0%,31%,0%
Fc1ccc(Nc2nccc(-c3c(-c4ccc(Cl)cc4)nn4ncccc34)n2)cc1F [GW829058],0%,3%,14%,23%,0%,2%,9%,2%,12%,4%
Clc1ccc(-c2cc(-c3c[nH]nc3-c3ccccn3)ccn2)cc1 [GW681251],27%,0%,78%,30%,0%,3%,0%,0%,0%,0%
C[C@@H]1CCN(C(=O)CO)C[C@@H]1N(C)c1ncnc2[nH]ccc12,0%,0%,0%,0%,0%,0%,14%,0%,35%,8%
Cn1cc(-c2ccc3c(c2)CCN3C(=O)Cc2cccc(C(F)(F)F)c2)c2c(N)ncnc21 [GSK2606414],43%,0%,0%,0%,0%,1%,12%,0%,27%,8%
Cc1ccc(NC(=O)c2cccc(C#N)c2)cc1-c1ccc(C(=O)Nc2ccncc2)cc1 [GSK1398463],0%,0%,0%,0%,0%,23%,0%,0%,24%,0%
O=C(NCCCN1CCCC1=O)c1cnc(NCc2cc(Cl)ccc2Cl)nc1NC1CCNCC1,63%,0%,0%,0%,0%,0%,11%,0%,0%,0%
Cl.c1ccc(Cn2ncc3cc(Nc4ncnc5ccccc45)ccc32)cc1 [GW273749],9%,0%,0%,0%,6%,30%,0%,0%,0%,0%
FC(F)(F)c1ccc(-c2nn3ncccc3c2-c2ccnc(Nc3cccc(C(F)(F)F)c3)n2)cc1 [GW828205],1%,21%,12%,0%,0%,0%,0%,4%,0%,0%
Cl.Cl.c1ccc(-c2cc3ccncc3cc2OC2CCNCC2)cc1 [GSK1122999],46%,0%,6%,0%,29%,4%,10%,0%,0%,23%
Cc1cccc(-c2nc(Nc3ccc4[nH]nnc4c3)c3ccccc3n2)n1 [GW867587],19%,0%,0%,0%,8%,0%,0%,0%,0%,0%
CS(=O)(=O)CCNCc1nc(-c2ccc3ncnc(Nc4ccc(OCc5cccc(F)c5)c(Cl)c4)c3c2)cs1.Cl [GW583340],0%,0%,0%,0%,0%,0%,0%,0%,0%,0%
COc1ccc(Nc2nccc(N3CCC(NC(=O)Nc4ccc5c(c4)OCO5)C3)n2)cc1 (centres unmarked) [GSK1379745],34%,20%,3%,24%,21%,6%,31%,6%,19%,38%
O=C(Nc1n[nH]c2nc(-c3ccco3)c(Br)cc12)c1ccc(CN2CCCC2)cc1.O=C(O)[C@H](O)[C@@H](O)C(=O)O [SB-742352],22%,0%,0%,0%,0%,0%,69%,0%,0%,10%
Cn1ccc2ncnc(Nc3ccc(Oc4cccc(Cl)c4)c(Cl)c3)c21,13%,2%,7%,0%,16%,0%,0%,7%,15%,0%
Nc1nc(-c2ccc3c(N)n[nH]c3c2)cc(N2CCCCC2)n1 [GSK2228768],0%,0%,0%,0%,0%,23%,0%,0%,0%,0%
Fc1cccc(COc2ccc(Nc3ncnc4nn5ccccc5c34)cc2Cl)c1 [GW689066],6%,0%,0%,0%,4%,0%,4%,0%,0%,0%
CCn1c(-c2ccncc2)nc2cnccc21 [SB-735216],0%,1%,19%,5%,5%,33%,0%,8%,0%,0%

Structure (SMILES),%Inh (MERTK),%Inh (MET),%Inh (MINK),%Inh (MKK7),%Inh (MKNK1),%Inh (MKNK2),%Inh (MLCK),%Inh (MLK1),%Inh (MLK2),%Inh (MLK3)
COc1ccc(NC(=O)c2ccc(-c3cc(-c4nnc(C)o4)ccc3C)cc2)cc1 [GW595885],21%,0%,0%,34%,2%,12%,0%,0%,0%,11%
Cn1ccc2ncnc(Oc3ccc(NC(=O)Nc4cccnc4)c(Cl)c3)c21,6%,15%,0%,0%,10%,0%,0%,14%,2%,0%
CNc1nccc(-c2c(-c3ccc(F)cc3)ncn2CCCN2CCOCC2)n1 [SB-222516],19%,3%,15%,0%,3%,0%,1%,33%,10%,0%
NC(=O)c1sc(-n2cnc3ccccc32)cc1OCc1ccccc1F [GSK1024306],32%,20%,1%,0%,10%,0%,0%,9%,0%,7%
Nc1n[nH]c2nnc(-c3ccccc3)cc12 [SB-517389],13%,0%,23%,0%,77%,12%,86%,0%,0%,0%
CN1CCC(n2cnc(-c3ccc(F)cc3)c2-c2ccnc(NC3CCNCC3)n2)CC1 [SB-229482],0%,0%,0%,11%,0%,32%,0%,38%,5%,0%
COc1cc2c(Nc3cccc(NC(=O)c4ccccc4)c3)ncnc2cc1OCCCN1CCOCC1 [GSK223810],20%,1%,0%,0%,23%,9%,0%,0%,23%,13%
Cl.c1ccc(Cn2ccc3cc(Nc4ncnc5ccccc45)ccc32)cc1 [GW275568],0%,2%,12%,7%,6%,12%,0%,0%,0%,13%
O=C(Nc1ccccc1F)NC1CCN(c2ccnc(Nc3ccc(F)cc3)n2)C1 (centres unmarked) [GSK1379722],6%,0%,0%,0%,7%,23%,10%,0%,0%,9%
COC(=O)c1c(-c2ccccc2)c2cc(Cl)ccc2c(=O)n1Cc1ccc(S(C)(=O)=O)cc1,8%,0%,0%,0%,0%,0%,0%,0%,0%,4%
Fc1cccc(COc2ccc(Nc3ncnc4sc(-c5ccc[nH]5)cc34)cc2Cl)c1 [GW707818],10%,0%,16%,8%,12%,2%,0%,7%,0%,2%
COc1ccc(Nc2nccc(N3CCC(NC(=O)c4cccc(NC(C)=O)c4)C3)n2)cc1 (centres unmarked) [GSK1379732],24%,0%,17%,0%,0%,12%,31%,0%,0%,12%
O=C(c1ccc(-c2cc(-c3c[nH]nc3-c3ccccn3)ccn2)cc1)N1CCCC1 [GW792479],0%,23%,30%,0%,0%,0%,0%,14%,14%,3%
c1ccc(-c2ccc3c(-c4ccnc(Nc5ccc6c(c5)OCCO6)n4)cnn3n2)cc1 [GW818941],58%,100%,0%,21%,0%,2%,4%,12%,39%,28%
O=C(CCO)NCCn1ccc2ncnc(Nc3ccc(Oc4cccc(C(F)(F)F)c4)c(Cl)c3)c21,0%,0%,0%,0%,0%,12%,0%,0%,0%,0%
COc1cc2ncnc(Nc3ccc(OCc4ccccc4Br)c(Cl)c3)c2cc1OC.Cl [GI261590],7%,0%,0%,0%,0%,11%,0%,0%,11%,9%
O=C(Nc1ccccc1)Nc1ccc(Oc2ccc3nccn3n2)cc1,16%,1%,38%,0%,14%,0%,0%,15%,0%,0%
Nc1nc(-c2ccc3c(N)n[nH]c3c2)cc(N2CCC[C@@H](C(=O)Nc3ccccc3)C2)n1.O=C(O)C(F)(F)F.O=C(O)C(F)(F)F [GSK2288359],0%,0%,0%,0%,11%,1%,0%,0%,0%,0%
CC(C)N1CCC(n2cnc(-c3ccc(F)cc3)c2-c2ccnc(N)n2)CC1 [SB-223132],0%,14%,7%,0%,2%,0%,0%,0%,4%,0%
Cl.Fc1ccccc1COc1ccc(Nc2ncnc3ccc(-c4nnc(C(F)(F)F)o4)cc23)cc1Cl [GW424170],10%,0%,0%,0%,0%,0%,0%,0%,0%,3%
